In PubChem BioAssay (NCATS):
Results filed as inconclusive are left out. Activity calls are given as the source filed them. Unless noted, calls follow the shape of the dose curve; as a rule, active = well fitted curve in the direction sought with a large enough effect; inconclusive = small, poorly fitted or top-dose-only effect, or another doubt; inactive = no such curve, though single readings can be large; an effect the other way counts as inactive or inconclusive.

Key:
[1] = biological target: Cytochrome P450 3A4 (Homo sapiens) (UniProt P08684); assay: qHTS Assay for Activators of Cytochrome P450 3A4 (AID 885); also: nearly all actives have a fitted effect of over 65% in size
Cytochrome P450 3A4 (Homo sapiens), sequence (P08684 whole entry, looked up): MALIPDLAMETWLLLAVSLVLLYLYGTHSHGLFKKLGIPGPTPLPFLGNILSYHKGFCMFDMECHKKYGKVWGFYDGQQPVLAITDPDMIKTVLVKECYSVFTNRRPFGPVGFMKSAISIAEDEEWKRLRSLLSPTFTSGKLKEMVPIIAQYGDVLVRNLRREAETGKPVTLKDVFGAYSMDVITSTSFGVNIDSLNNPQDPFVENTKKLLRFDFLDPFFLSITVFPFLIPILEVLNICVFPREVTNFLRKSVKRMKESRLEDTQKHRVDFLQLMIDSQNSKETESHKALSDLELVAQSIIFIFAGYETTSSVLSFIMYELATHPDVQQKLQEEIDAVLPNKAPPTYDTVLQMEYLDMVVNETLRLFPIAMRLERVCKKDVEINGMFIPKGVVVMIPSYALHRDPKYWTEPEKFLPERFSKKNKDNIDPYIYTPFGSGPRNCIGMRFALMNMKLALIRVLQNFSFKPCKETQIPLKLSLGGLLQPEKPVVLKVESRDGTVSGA
Procedure, shortened: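 Using 20nM recombinant human CYP3A4 in potassium phosphate (200mM), substrate Luciferin-PPXE at 25uM, luminescent luciferin detection followed a 60-min RT NADPH reaction; data scaled to 57 uM ketoconazole.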

[2] = Confirmation and Secondary Assay for Modulators of Hemoglobin Beta Chain Splicing at IVS2 654 locus (AID 910); also: % of control where 0% means no effect
Procedure, shortened: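 HeLa cells stably carrying EGFP interrupted by mutant beta-globin IVS2-654 intron (CMV-driven) were treated with compound for 2 days at 37C; corrected splicing was scored as total peak GFP intensity per well (488 nm excitation, 500-520 nm emission).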

[3] = Confirmation and Secondary Assay for Modulators of Hemoglobin Beta Chain Splicing at IVS2 705 locus (AID 930);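 also: HeLa cells stably expressing the EGFP-705 splicing reporter; GFP fluorescence per well restored by corrected splicing of the IVS2-705 intron in EGFP; % of control where 0% means no effect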
Procedure, shortened: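 Read-out: total peak GFP fluorescence per well (488 nm excitation, 500-520 nm emission) by laser-scanning cytometry. Cells: HeLa EGFP-705 splicing reporter, 2 days compound exposure in Optimem/2% FCS.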

[4] = qHTS Assay for Lipid Storage Modulators (AID 1519; calls by dose curve; as to activity change, negative = inhibition: % is scaled to controls: 0 for no effect and ±100 for the full control effect); conditions: Drosophila S3 cells, BODIPY lipid droplet/cell ratio, laser cytometry, cells loaded with oleic acid; for activity change, negative = inhibition: at 57.5 µM (top of the series)
Procedure, shortened: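 Cells seeded at 5,000 per well were treated with compounds over a concentration series and loaded with oleic acid (400 uM, as added). Lipid droplet fluorescence (488 nm excitation, 500-530 nm channel) was read by laser-scanning cytometry and normalized to 20 uM Triacsin C.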

[5] = biological target: Cytochrome P450 2D6 (Homo sapiens) (UniProt P10635); assay: Cytochrome P450 family 2 subfamily D member 6 (CYP2D6) small molecule antagonists: luciferase biochemical (cell-free) qHTS assay (AID 1645840; active = well fitted curve in the direction sought with a large enough effect in the repeat runs; an effect the other way counts as inactive or inconclusive; also: nearly all actives have a fitted effect of over 55% in size; also: potency is read from the fitted curve at half-maximal effect; as to activity change, negative = inhibition: % is scaled to controls: 0 for no effect and ±100 for the full control effect)
Cytochrome P450 2D6 (Homo sapiens), sequence (P10635 whole entry, looked up): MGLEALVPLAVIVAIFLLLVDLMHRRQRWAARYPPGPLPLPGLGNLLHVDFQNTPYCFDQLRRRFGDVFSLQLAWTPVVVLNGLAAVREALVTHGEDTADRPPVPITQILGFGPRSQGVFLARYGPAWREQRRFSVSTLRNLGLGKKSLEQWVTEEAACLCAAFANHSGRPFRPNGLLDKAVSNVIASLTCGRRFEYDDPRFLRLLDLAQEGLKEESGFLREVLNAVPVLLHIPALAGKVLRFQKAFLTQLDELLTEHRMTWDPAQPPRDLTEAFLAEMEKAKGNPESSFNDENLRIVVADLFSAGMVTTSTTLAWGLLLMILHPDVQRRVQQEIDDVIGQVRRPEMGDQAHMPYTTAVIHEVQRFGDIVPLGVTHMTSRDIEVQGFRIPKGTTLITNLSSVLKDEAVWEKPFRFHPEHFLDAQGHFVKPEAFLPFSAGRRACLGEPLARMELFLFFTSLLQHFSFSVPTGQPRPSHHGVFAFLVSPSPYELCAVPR
Procedure, shortened: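 P450-Glo CYP2D6 system: proluciferin substrate converted by enzyme to luciferin, read by luminescence proportional to activity. Enzyme-substrate mix with compound 10 min at room temperature, then NADPH regeneration 1 h before detection reagent.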

[6] = measured here: cell count channel max response
[7] = measured here: lipid channel max response

| Structure (SMILES) | Potency [1] | Potency [2] | Potency [3] | activity change, negative = inhibition [4] | max response [4, 6] [%] | max response [4, 7] [%] | Potency [5] |
| --- | --- | --- | --- | --- | --- | --- | --- |
| C=C1C(=O)OC2CC1C(OC(C)=O)CC(C)=CCCC(C)=CCC[C@@]2(C)O (stereo not given in full) | inactive | inactive | inactive | -0.0283% (inactive) | 10.1 | 14.3 | – |
| CC(C)c1c(O)ccc2c1CCC1[C@@](C)(C=O)CCC[C@@]21C (stereo not given in full) | – | inactive | inactive | -2.8% (inactive) | 1.05 | -0.0657 | – |
| O=c1c(O)c(-c2ccccc2)oc2ccccc12 | inactive | inactive | inactive | 0.0192% (inactive) | -10 | -11.2 | – |
| C[N+](C)(C)CCOP(=O)([O-])OP(=O)(O)OCC1OC(n2ccc(N)nc2=O)C(O)C1O (stereo not given) | – | inactive | inactive | 5.88% (inactive) | 9.36 | 16.8 | – |
| COc1cc(O)c(C(=O)c2ccccc2)cc1O | inactive | inactive | inactive | 2.59% (inactive) | 7.29 | 11.7 | – |
| NCCCCC(NC(CCc1ccccc1)C(=O)O)C(=O)N1CCCC1C(=O)O (stereo not given) | – | inactive | inactive | 8.08% (inactive) | 11.1 | 24.7 | – |
| CC(=O)OCC1OC(Oc2cc(OC(C)=O)c3c(=O)cc(-c4ccc(OC(C)=O)cc4)oc3c2)[C@@H](OC(C)=O)C(OC(C)=O)C1OC(C)=O (stereo not given in full) | inactive | inactive | inactive | -3.32% (inactive) | -1.21 | -5.92 | – |
| O=C(/C=C/c1ccccc1)c1ccc(O)cc1O | inactive | inactive | inactive | -11.9% (inactive) | 1.3 | -11.1 | – |
| Cc1nc2c3ccccc3nc(NNC(=O)CCC(=O)N3CCN(c4ccccc4)CC3)n2n1 | – | – | – | – | – | – | inactive |
| CCOC(=O)c1csc(-n2nc(-c3ccc(F)c(F)c3)c(Cc3ccc(S(N)(=O)=O)cc3)c2N)n1 | – | – | – | – | – | – | inactive |
| CC(O)CNC(=O)C(=O)Nc1c2c(nn1-c1ccc(Cl)cc1)CSC2 (stereo not given) | – | – | – | – | – | – | inactive |
| CN1CCCC1c1cccnc1 (stereo not given) | – | – | inactive | 7.69% (inactive) | 11.9 | 23.7 | – |
| Cn1c(=O)c2c(nc(CN3CCN(C(=O)C4CC4)CC3)n2Cc2cccc(F)c2)n(C)c1=O | – | – | – | – | – | – | inactive |
| COC(=O)[C@H]1C(OC)[C@@H](OC(=O)c2cc(OC)c(OC)c(OC)c2)C[C@@H]2CN3CCc4c([nH]c5cc(OC)ccc45)[C@H]3C[C@H]21 (stereo not given in full) | – | – | inactive | 8.9% (inactive) | 4.56 | 13.7 | – |
| O=C(Nc1cccc(Cl)c1)Nc1ccccc1OCc1cc(=O)n2ccccc2n1 | – | – | – | – | – | – | inactive |
| NCCOCCOCCOCCOCCN1CCN(C(c2ccc(Cl)cc2)c2ccc(Cl)cc2)CC1 | – | – | – | – | – | – | 6.74 µM (active) |
| Cc1ccccc1CNC(=O)CCCn1c(=O)c2cccn2c2cccnc21 | – | – | – | – | – | – | 8.49 µM (active) |
